What all share (experiment): NCI-60 one-dose screen, 48 h (100 = growth as untreated, 0 = no growth, -100 = all killed)
In one assay the test system is NCI-H23 lung. To be noted: 10 µM unless noted.
The subject of another assay is NCI-H226 lung. The conditions noted are these: 10 µM unless noted.
For another assay, the system named is NCI-H322M lung. To be noted: 10 µM unless noted.
The next assay concerns HOP-62 NSCLC. The conditions noted are these: 10 µM unless noted.
The test system of another assay is NCI-H460 lung. To be noted: 10 µM unless noted.
In another assay the test system is HOP-92 NSCLC. The conditions noted are these: 10 µM unless noted.
The subject of the next assay is NCI-H522 lung. To be noted: 10 µM unless noted.
The subject of a further assay is A549/ATCC NSCLC. To be noted: 10 µM unless noted.
In another assay the test system is 786-0 renal. The conditions noted are these: 10 µM unless noted.
For a further assay, the system named is COLO 205 colon. The conditions noted are these: 10 µM unless noted.
The subject of a further assay is DU-145 prostate. To be noted: 10 µM unless noted.
A further assay deals with K-562 leukemia. The conditions noted are these: 10 µM unless noted.
For a further assay, the system named is MALME-3M melanoma. To be noted: 10 µM unless noted.
A further assay relates to MDA-MB-231 breast. The conditions noted are these: 10 µM unless noted.
The subject of the next assay is RXF 393 renal. The conditions noted are these: 10 µM unless noted.
In the next assay the test system is SF-268 CNS. To be noted: 10 µM unless noted.
A further assay relates to SF-295 CNS. The conditions noted are these: 10 µM unless noted.
For the next assay, the system named is SF-539 CNS. The conditions noted are these: 10 µM unless noted.
The subject of a further assay is UACC-257 melanoma. To be noted: 10 µM.
For another assay, the system named is M14 melanoma. The conditions noted are these: 10 µM unless noted.

This is part of a sample that, as a whole, favours compounds with a hit. Of some 83,000 tested, about 20% had one in any assay.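 Interpretation: 100, growth as untreated; towards 0, rising growth inhibition; 0, no net growth; 0 to -100, cell death. Compounds scoring below 10 were considered active.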 A number with no mark means an inactive call. Calls of active or inactive are those of the source.

For the compound `CC(C)=CCc1c2c(c(O)c3c1O[C@]14C(=C[C@@H]5C[C@H]1C(C)(C)O[C@@]4(C/C=C(/C)C(=O)O)C5=O)C3=O)CC(O)C(C)(C)O2` (stereo not given in full), the growth with NCI-H23 lung was -60.3% (active); in the assay with NCI-H226 lung it was 18.4%; with NCI-H322M lung, 11.6%; with HOP-62 NSCLC, -19.3% (active); in the assay on NCI-H460 lung it was -33.2% (active); with HOP-92 NSCLC, -8.8% (active). Also, the growth in the assay with NCI-H522 lung was -53.9% (active); with A549/ATCC NSCLC, -9.15% (active); in the assay on 786-0 renal it was -39.6% (active); with COLO 205 colon, -67% (active); in the assay on DU-145 prostate, -78.2% (active); with K-562 leukemia it was 5.83% (active). For the same compound, the growth with MALME-3M melanoma is -38.5% (active); with MDA-MB-231 breast, 0.342% (active); in the assay with RXF 393 renal, -77.4% (active); in the assay with SF-268 CNS, -40.7% (active); in the assay on SF-295 CNS, -48.5% (active); in the assay on SF-539 CNS, -37.2% (active). The results for the growth in the assay on UACC-257 melanoma and in the assay with M14 melanoma were -32.5% (active) and -24.8% (active), respectively.
As for `Cc1nn(-c2ccc(Br)cc2)c2nc(CCl)[nH]c(=O)c12`, the growth with NCI-H23 lung was 103%; in the assay on NCI-H226 lung it was 102%; in the assay with NCI-H322M lung, 104%; in the assay with HOP-62 NSCLC, 98.5%; in the assay on NCI-H460 lung, 109%; with HOP-92 NSCLC, 101%. Further, the growth is 85.5% in the assay on NCI-H522 lung; 96.9% with A549/ATCC NSCLC; -88.8% (active) with 786-0 renal; 103% in the assay on COLO 205 colon; 110% with DU-145 prostate; 75.6% in the assay on K-562 leukemia. The growth is 106% in the assay with MALME-3M melanoma; 94.1% in the assay on MDA-MB-231 breast; 119% in the assay on RXF 393 renal; 99.4% in the assay on SF-268 CNS; 100% in the assay on SF-295 CNS; 77% with SF-539 CNS. The growth with UACC-257 melanoma and in the assay with M14 melanoma was 101% in each case.
For `C#C[C@]1(O)CC[C@H]2[C@@H]3CC=C4c5sc(Nc6cccc(C)n6)nc5CC[C@]4(C)[C@H]3CC[C@@]21C`, the growth in the assay on NCI-H23 lung was 36.3%; with NCI-H226 lung, 45%; with NCI-H322M lung, 61.3%; with HOP-62 NSCLC it was 16.5%; with NCI-H460 lung it was 4.46% (active); with HOP-92 NSCLC, 1.75% (active). In addition, the growth with NCI-H522 lung is 44.7%; in the assay on A549/ATCC NSCLC it was 30.7%; in the assay with 786-0 renal, -70.7% (active); with COLO 205 colon it was 68.3%; in the assay with DU-145 prostate it was 43.6%; with K-562 leukemia it was -10.9% (active). Also, the growth in the assay with MALME-3M melanoma was 5.14% (active); in the assay with MDA-MB-231 breast it was 31.9%; with RXF 393 renal, -60.4% (active); in the assay with SF-268 CNS it was -7.63% (active); in the assay on SF-295 CNS, -70.4% (active); in the assay on SF-539 CNS it was -48.8% (active). For the same compound, the growth in the assay with UACC-257 melanoma is -34.9% (active); with M14 melanoma it was -29.8% (active).
On to `CCCCOc1ccc(S(=O)(=O)N2CCN(c3nccc(N4CCOCC4)n3)CC2)cc1`, for which the growth with NCI-H23 lung is 44.2%; in the assay with NCI-H226 lung, 58.3%; in the assay on NCI-H322M lung, 45.1%; with HOP-62 NSCLC, 88.9%; with NCI-H460 lung it was 16%; in the assay on HOP-92 NSCLC it was 14.3%. For the same compound, the growth was 81% in the assay with NCI-H522 lung; 28.9% in the assay on A549/ATCC NSCLC; 39.1% in the assay on 786-0 renal; 77.3% with COLO 205 colon; 20.3% in the assay with DU-145 prostate; 50.8% in the assay with K-562 leukemia. Moreover, the growth was 97.6% with MALME-3M melanoma; 21.5% in the assay on MDA-MB-231 breast; 52.3% in the assay on RXF 393 renal; 13.3% with SF-268 CNS; -40.2% (active) with SF-295 CNS; 65.3% in the assay on SF-539 CNS. Also, the growth is 12% in the assay with UACC-257 melanoma and 18.6% in the assay on M14 melanoma.
As for `CC1=C2C(=C[C@@](C)(COS(N)(=O)=O)[C@@H]2O)C(=O)[C@](C)(O)C12CC2`, the growth with NCI-H23 lung was 23.6%; with NCI-H226 lung, 85.8%; in the assay with NCI-H322M lung, 74.4%; in the assay with HOP-62 NSCLC, 45.7%; with NCI-H460 lung it was 7.04% (active); with HOP-92 NSCLC, 43.8%. Further, the growth with NCI-H522 lung is 70.5%; with A549/ATCC NSCLC, 21.2%; with 786-0 renal, 79.4%; in the assay with COLO 205 colon it was 47.7%; in the assay on DU-145 prostate it was 15.3%; in the assay with K-562 leukemia, 97.2%. Further, the growth in the assay on MALME-3M melanoma is 88.3%; in the assay on MDA-MB-231 breast, 83%; in the assay on RXF 393 renal, -30.2% (active); with SF-268 CNS, 32.2%; in the assay on SF-295 CNS it was 20.5%; in the assay on SF-539 CNS, 64.9%. For the same compound, the growth is 89.3% in the assay with UACC-257 melanoma and 76.7% in the assay on M14 melanoma.
For the compound `COc1ccc(NS(=O)(=O)c2ccc(-c3cnc(C4CC4)o3)cc2)cc1Cl`, the growth in the assay with NCI-H23 lung was 37.3%; in the assay with NCI-H226 lung it was 35.5%; with NCI-H322M lung it was 52.2%; with HOP-62 NSCLC, 30.2%; in the assay on NCI-H460 lung, 18.3%; in the assay on HOP-92 NSCLC, 55.4%. In addition, the growth in the assay on NCI-H522 lung is 33.2%; with A549/ATCC NSCLC, 46.1%; in the assay with 786-0 renal, 46.7%; with COLO 205 colon, 12.4%; in the assay with DU-145 prostate, 24.1%; with K-562 leukemia, 10.1%. The growth in the assay with MALME-3M melanoma was 50%; in the assay with MDA-MB-231 breast, 41.9%; with RXF 393 renal it was 0.101% (active); in the assay with SF-268 CNS, 66.1%; with SF-295 CNS it was 10.6%; in the assay on SF-539 CNS it was 13.3%. Moreover, the growth in the assay with UACC-257 melanoma is 66.9%; with M14 melanoma it was 21.1%.
On to `CC(C)(C)CC(C)(C)n1nnnc1C(Nc1ccccc1)c1cc2cccc3ccc4cccc1c4c32` (stereo not given), for which the growth in the assay on NCI-H23 lung was 82.3%; with NCI-H226 lung, 84%; in the assay with NCI-H322M lung, 91.5%; in the assay on HOP-62 NSCLC, 86.1%; with NCI-H460 lung, 81.7%; in the assay on HOP-92 NSCLC it was 49.7%. Also, the growth in the assay with NCI-H522 lung is 72%; in the assay on A549/ATCC NSCLC it was 78.5%; in the assay on 786-0 renal, 88.4%; with COLO 205 colon, 96.4%; in the assay on DU-145 prostate it was 96.9%; with K-562 leukemia, 72.6%. Also, the growth is 87.4% in the assay with MALME-3M melanoma; 75.1% in the assay with MDA-MB-231 breast; 79.5% with RXF 393 renal; 82.4% in the assay on SF-268 CNS; 86.5% with SF-295 CNS; 95.7% in the assay with SF-539 CNS. The growth is 95.5% with UACC-257 melanoma and 90.2% in the assay on M14 melanoma.
For the compound `O=C(Nc1cccc(-c2nc(-c3ccc(NC(=O)c4cccnc4)cc3Cl)no2)c1)Nc1ccc(NC(=O)C2CC2)c(C(F)(F)F)c1`, the growth with NCI-H23 lung is -68.6% (active); in the assay on NCI-H226 lung, -55.9% (active); in the assay with NCI-H322M lung, -30.7% (active); with HOP-62 NSCLC it was -47.8% (active); in the assay on NCI-H460 lung, -77.7% (active); with HOP-92 NSCLC it was -68.1% (active). Also, the growth in the assay on NCI-H522 lung is -43.6% (active); in the assay with A549/ATCC NSCLC, 7.02% (active); with 786-0 renal, -47.5% (active); with COLO 205 colon, -55.3% (active); with DU-145 prostate, -26.1% (active); in the assay with K-562 leukemia it was 1.44% (active). Further, the growth in the assay with MALME-3M melanoma was -78.6% (active); in the assay on MDA-MB-231 breast, -59.5% (active); in the assay with RXF 393 renal it was -82% (active); with SF-268 CNS, -23.2% (active); with SF-295 CNS it was -81.1% (active); with SF-539 CNS, -86.9% (active). In addition, the growth is -45.5% (active) in the assay with UACC-257 melanoma and -53.3% (active) with M14 melanoma.

Source of the values: PubChem BioAssay (NCI).
